This is one part of a sample in which hits are shown more often than they occur.
Pf Dd2 growth: Plasmodium falciparum Dd2 growth inhibition | AID 1347417 | actives 4.3% (n = 120,000) | Potency, µM (titrated, usually from 28.9 µM), most hits filed as inhibitors | P. falciparum Dd2 growth, SYBR Green, 72 h; active = well fitted inhibition curve with a large enough effect; also: nearly all actives have a fitted effect of over 65% in size
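Readout: SYBR Green fluorescence, 485 nm excitation, 535 nm emission, after ~16 h lysis at 37C. Before that, Dd2-infected red cells (2.5% hematocrit) grew 72 h with compound, 29 uM top final concentration.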
Hits are given with their value; . = inactive; [ ] = remark or other dose.

SMILES	Pf Dd2 growth
CCCCCOC(=O)CSc1nc2sc3c(c2c(=O)n1Cc1ccccc1)CC(C)(C)OC3	.
CCC(C(=O)N1CCN(c2cccc(C)c2C)CC1)n1nc(C)c2sc3ccccc3c2c1=O (configuration not stated)	.[5.79 µM]
CCOc1ccc(-n2c(Cc3ccccc3)nnc2SCc2nc(-c3ccccc3C)no2)cc1	.
c1ccc(-c2[nH]ncc2CN2CCCC(N3CCN(c4ccccc4)CC3)C2)cc1 (configuration not stated)	.
COc1ccc(CCNc2nc(SCc3cccc(Cl)c3)nc3ccccc23)cc1OC	.
COCCNC(=O)c1nc2sccn2c1Br	.
CC1(C)[C@H](Cc2cc(CO)on2)C[C@@H]1NC(=O)c1ccco1	.
CNc1ccnc(N2C[C@H]3CN(CCOC)C[C@@]3(C(=O)O)C2)n1	.
O=C(Nc1ccc(F)c(F)c1)c1cc(S(=O)(=O)N2CCc3ccccc32)ccc1F	.
CCOc1ccc(CNCc2c(C(=O)O)n(Cc3ccc(C)cc3)c3cc(C)ccc23)cc1	.
O=C(NCc1cccs1)c1cc(-c2cccc(C(F)(F)F)c2)c2nncn2n1	2µM
O=C(NCCc1ccc(Cl)cc1)c1cc(-c2cnccc2Cl)c2cccn2n1	.
CCc1noc(C)c1C(=O)N[C@H]1[C@@H]2CCO[C@@H]2[C@@H]1C1CCCC1	.
COc1cc(OC)cc(C(=O)N2CCC[C@H]2c2nc(-c3ccccc3)no2)c1	.
COc1ccc(-n2nc(C(=O)Nc3ccccc3OC)c3c4ccccc4n(C)c3c2=O)cc1Cl	.
COCc1noc([C@@H]2CC(F)(F)CN2C(=O)C2CC=CC2)n1	.
c1ccc(Cn2cc(CN3CCCC3)c(-c3ccc4c(c3)OCO4)n2)cc1	11µM
CCOc1ccc(C(=O)Nc2ccc(S(=O)(=O)Nc3nc(C)cc(C)n3)cc2)cc1OC	.
Cc1nnc([C@@H]2CC(F)(F)CN2C(=O)c2ccc3ccccc3n2)o1	.
O=C(CCc1ccc(O)cc1)N1C[C@@H](CN2CCOCC2)[C@@H](CO)C1	.
CC(C)(C)OC(=O)N1CCC(c2c(C(=O)N3CCN(Cc4ccccc4)CC3)cnn2-c2cccc(Cl)c2)CC1	3.16µM
CC(C)CNC(=O)N1CC(Oc2ccc(-c3noc(C4CCOCC4)n3)cc2)C1	.
O=C(Nc1ccccc1)N1CCC(Oc2ccccc2-c2nc(-c3ccccc3)no2)C1 (configuration not stated)	.
Cc1ccc(C(=O)c2cn(Cc3ccccc3)c3ccccc3c2=O)cc1	.
CN1CCN(C(=O)c2cnn(-c3cccc(F)c3)c2C2CCN(C(=O)OC(C)(C)C)CC2)CC1	.
SMILES	Pf Dd2 growth
CC(C)(C)CC(=O)N1CCCC(C(=O)Nc2cccc(-c3ccc(F)cc3)c2)C1 (configuration not stated)	.
CCCNC(=O)N1CCC(c2nc(CCOCC3CCOCC3)no2)C1 (configuration not stated)	.
C[S+](=O)([O-])N1CCN(C(=O)N2CC3CC(C2)[C@H]2CCCC(=O)N2C3)CC1 (some centres not stated)	.
COC(=O)c1cc(CN2CCCC3(CCNC3)C2)ccc1O (configuration not stated)	.
COc1ccc(-c2nc(CN3CCC(C(=O)NCCCN4CCN(c5ccccc5F)CC4)CC3)c(C)o2)cc1OC	10µM
O=C1CCC2(CCN(C/C=C/c3ccccc3)CC2)CN1CCCn1ccnc1	10µM
CCOC(=O)N1CCN(C(=O)CN(c2ccccc2F)S(=O)(=O)c2ccc(C)cc2)CC1	.
COc1ccccc1N1CCN(C(=O)c2cnn(-c3cccc(Cl)c3)c2C2CCN(C(=O)OC(C)(C)C)CC2)CC1	7.94µM
Cc1noc2c(NCCCn3ccnc3)cc(-c3ccc(Cl)cc3)nc12	4.47µM
Oc1cccc(Nc2nc(-c3ccccc3)nc3ccccc23)c1	.
Cc1ccc(CC(=O)N[C@@H]2CN(c3ccncn3)C[C@H]2CN(C)C)cc1	.
COc1ccccc1NC(=O)C1=C(C)Nc2nc(SCc3ccccc3C)nn2C1CC(C)C (configuration not stated)	.
O=C(c1cccc2[nH]ccc12)N1C[C@@H](CO)[C@H](c2nc(C3CC3)no2)C1	.
COc1ccc(CNC(=O)C(C)Sc2nc(-c3ccccc3)cc(C(F)(F)F)n2)cc1 (configuration not stated)	.
C=CCc1cc(-c2c(-c3ccccc3)ncn2CCCO)cc(OC)c1O	.
O=C(CSc1nccn1Cc1ccc(F)cc1)Nc1nc2ccccc2s1	.
O=C(NCC1CCN(c2cc(-c3ccc(F)cc3)[nH]n2)CC1)c1cc(C2CC2)[nH]n1	.
CCOc1cc(C2CC(=O)Nc3cc4c(cc32)OCCO4)ccc1O (configuration not stated)	.
COc1cccc(CNC(=O)c2ccc3c(c2)N(Cc2ccc(F)cc2Cl)C(=O)c2ccccc2S3)c1	11µM
CCC1CCCCN1C(=O)c1ccc2c(c1)N(Cc1cccc(Cl)c1)C(=O)c1ccccc1S2(=O)=O (configuration not stated)	.
CCc1nn(CC(=O)NCc2ccc(C)cc2)c(=O)c2cc3occc3n12	.
NC(=O)CNC(=O)[C@@]1(O)C[C@@H](O)[C@H](O)[C@@H](NS(=O)(=O)c2cccc(C(F)(F)F)c2)C1	.
NCC(=O)N1CCC(n2nccc2NC(=O)c2cccc(F)c2)CC1	.
c1ccc(OCCNc2nc(-c3cccnc3)nc3c2CCNCC3)cc1	2.2µM
CCOCCNc1ncnc2c1CN(C1CCNCC1)C(=O)CN2C	.
SMILES	Pf Dd2 growth
Cc1ccc(NC(=O)N2CCc3c(C(=O)N(C)C)cccc32)cc1	.
O=C(NC1CCN(c2cc(-c3ccccc3)[nH]n2)CC1)c1cc(Cl)ccc1F	.
COCCN(C)C[C@@H]1CN(C(=O)Cc2ccc3c(c2)OCO3)C[C@@H]1CO	.
O=C(C[C@@H]1O[C@H](CNC(=O)c2cccc(F)c2)[C@@H](O)[C@H]1O)NCCN1CCOCC1	.
O=C(NC[C@H]1COCc2nc3cccnc3n21)c1ccc(Cl)cc1	.
CCOc1ccc(CNC(=O)Cn2nc(C)c3nn(-c4ccc(Cl)cc4)c(C)c3c2=O)cc1	.
Cc1cccc(-n2ncc(C(=O)N3CCOCC3)c2C2CCN(C(=O)OC(C)(C)C)CC2)c1	.
CCOCC(=O)N1CCC2(CC1)CC(N(Cc1ccc(F)cc1)C1CC1)CCO2 (configuration not stated)	.
Cc1ccc(NC(=O)Cn2cc(S(=O)(=O)Cc3ccccc3)c3ccccc32)cc1C	.
Cc1noc(-c2cn(C3CCN(C(=O)c4ccccc4F)C3)nn2)n1 (configuration not stated)	.
COc1ccc(-n2nc(C(=O)O)c(=O)n(C)c2=O)cc1	.
O=C(CCn1cnc(-c2ccccc2)c1-c1cc2ccccc2[nH]1)N1CCCC1	.
CS(=O)(=O)N(C1CC1)C1CCOC2(CCN(C(=O)Cc3ccccc3)CC2)C1 (configuration not stated)	.
O=C(Nc1cccn2nc(C3CCC3)nc12)c1cccc(C(F)(F)F)c1	4.5µM
COc1cc(-c2ccnc3nc(CCc4ccccc4)nn23)cc(OC)c1OC	11.2µM
COc1ccccc1CNC(=O)c1cc2cn(C3CC3)cc2s1	.
CCc1ccc(CNc2ncnc3c2nc2n3CCCC2)cc1	.
